Laboratory results from paper PMC4336329 (PLoS ONE, 2015).
Among all 310,000 compounds or so, about 14,000 (4.5%) showed an effect of 50% or more. Effects have a minus sign here. This is one part of a sample in which strong results are shown more often than they occur.

biological target: human ether-à-go-go-related gene (hERG) potassium channel (human, UniProt Q12809); test: primary screen, population patch clamp on CHO cells stably expressing hERG; higher = less effect of the substance
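Also: peak tail current of the secondary pulse compared with the same well before compound.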

human ether-à-go-go-related gene (hERG) potassium channel, sequence (Q12809 whole entry, looked up): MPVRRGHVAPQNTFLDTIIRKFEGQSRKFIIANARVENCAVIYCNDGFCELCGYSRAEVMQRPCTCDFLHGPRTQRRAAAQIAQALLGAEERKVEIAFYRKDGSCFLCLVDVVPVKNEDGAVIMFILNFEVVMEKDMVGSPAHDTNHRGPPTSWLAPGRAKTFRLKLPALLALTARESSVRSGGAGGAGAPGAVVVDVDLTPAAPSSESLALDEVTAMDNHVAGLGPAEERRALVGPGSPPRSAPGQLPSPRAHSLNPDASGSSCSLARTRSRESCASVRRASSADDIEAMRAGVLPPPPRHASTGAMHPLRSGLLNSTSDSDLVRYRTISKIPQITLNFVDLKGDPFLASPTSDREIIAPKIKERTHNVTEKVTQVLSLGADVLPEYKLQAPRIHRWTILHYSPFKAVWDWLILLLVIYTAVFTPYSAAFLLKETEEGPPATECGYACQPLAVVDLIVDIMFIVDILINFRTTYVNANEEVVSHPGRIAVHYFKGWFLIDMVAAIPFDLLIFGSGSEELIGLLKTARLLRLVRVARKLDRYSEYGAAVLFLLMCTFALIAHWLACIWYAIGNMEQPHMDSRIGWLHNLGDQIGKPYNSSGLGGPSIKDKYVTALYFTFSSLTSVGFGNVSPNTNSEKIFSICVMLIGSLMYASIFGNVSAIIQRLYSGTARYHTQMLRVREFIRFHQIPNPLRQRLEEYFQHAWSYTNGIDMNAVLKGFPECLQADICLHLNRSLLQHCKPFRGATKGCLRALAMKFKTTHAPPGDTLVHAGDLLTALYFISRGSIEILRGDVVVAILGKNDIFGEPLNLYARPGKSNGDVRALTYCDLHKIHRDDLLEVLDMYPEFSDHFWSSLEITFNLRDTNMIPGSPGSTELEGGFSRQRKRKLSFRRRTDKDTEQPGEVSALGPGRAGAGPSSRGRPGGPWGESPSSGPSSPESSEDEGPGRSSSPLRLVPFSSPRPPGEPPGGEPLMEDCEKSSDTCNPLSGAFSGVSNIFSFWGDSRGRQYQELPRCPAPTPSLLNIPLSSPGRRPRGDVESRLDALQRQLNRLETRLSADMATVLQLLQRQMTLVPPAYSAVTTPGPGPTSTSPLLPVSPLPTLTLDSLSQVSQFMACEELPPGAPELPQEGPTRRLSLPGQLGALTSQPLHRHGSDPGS

Compound | hERG current change (%, negative = inhibition) at 10uM [%]
CCCN1C2CCCC1CC(NC(=S)Nc1cc(C)cc(C)c1)C2 (centres unmarked) | -83.7
CCOc1ccc(OCCSc2nc(N)cc(=O)[nH]2)cc1 | 1.58
O=C(NCC1CCCO1)c1cccc(NC(=O)c2ccco2)c1 (centres unmarked) | 0.813
O=S(=O)(c1ccccc1)N1CCCCC1c1cccnc1 (centres unmarked) | 2.3
C=CCn1c(SCc2nc3ccccc3c(=O)[nH]2)nc2sc3c(c2c1=O)CCCC3 | 2.93
O=C(c1ccc(C(F)(F)F)cc1)C1CCCN(C(=O)CN2CCCC2=O)C1 (centres unmarked) | 0.525
O=C(CN1CCN(S(=O)(=O)c2ccc(Br)cc2)CC1)Nc1ccccc1F | -62.5
O=C(CSc1nncn1-c1ccccc1)Nc1ccc(N2CCOCC2)cc1 | 3
CCc1noc(C)c1C(=O)N1CCCC(CCC(=O)NCc2cccc(OC)c2)C1 (centres unmarked) | 20.2
COc1ccc(CC(=O)NCc2nnc(SCC(=O)Nc3nccs3)n2-c2ccccc2)cc1 | 2.7
O=C(NCCc1c[nH]c2ccccc12)C(F)(F)F | 3.79
O=C1COc2ccc3ccccc3c2CN1 | 6.37
O=C(CSc1ccc2nnc(-c3cccc(F)c3)n2n1)NCc1ccco1 | -65.5
CCCn1c(NC(=O)c2ccccc2Br)nc2ccccc21 | 16.2
CCOc1ccc(NC(=O)CN2CCN(CC(=O)Nc3ccc(F)c(F)c3)CC2)cc1 | -78.3
Cc1ccsc1C(=O)C1CCCN(Cc2cc(F)ccc2-n2cccn2)C1 (centres unmarked) | -82.9
CCSc1nnc(NC(=O)CCNS(=O)(=O)c2cc(Br)cnc2N)s1 | 0.00778
COc1ccc(C(=O)O)nc1C | 5.78
CC(C)C[C@@H](N)c1nnc(SCC(=O)c2ccc(Cl)cc2)o1.Cl | -37.1
O=c1ccnc(SCCc2ccc([N+](=O)[O-])cc2)[nH]1 | -34

Compound | hERG current change (%, negative = inhibition) at 10uM [%]
CCOC(=O)/C=C1\CN(Cc2cc(OC)c(OC)c(OC)c2)S(=O)(=O)c2ccc(C(F)(F)F)cc21 | -11.3
COC(=O)C(C)Oc1cc(C)cc2oc(=O)c3c(c12)CCC3 (centres unmarked) | -12.7
Cc1cccnc1NC(=O)c1ccc(Br)o1 | 32.6
CCCNCC(O)Cn1c2ccccc2n2c(=O)cc(C)c(C#N)c12 (centres unmarked) | -29.7
CCn1c(/C=C/N(C)c2ccccc2)[n+](CC)c2ccc(Cl)cc21.[I-] | -16
N#CCCN(C(=O)COC(=O)c1ccc2c(c1)NC(=O)CS2)c1ccc2c(c1)OCCO2 | -22.8
CCN(CC)S(=O)(=O)c1cc(-c2nnc(-c3ccc(Br)cc3)o2)ccc1Br | 12.7
C=CCNC(=S)N1CCN(CCN=Cc2c(C)[nH]n(-c3ccc([N+](=O)[O-])cc3)c2=O)CC1 | -72.1
CCCCCc1c(C)nc(NCc2ccccc2)[nH]c1=O | -4.44
COc1cccc(/C=C2/Sc3ccc(C(=O)NCCN4CCCC4)cc3NC2=O)c1 | -39.1
CCCC(=O)N1CCN(Cc2ccc3c(c2)OCO3)CC1 | -3.83
O=C(CSc1nnc(COc2cccc3ccccc23)o1)N1CCN(C(=O)c2ccco2)CC1 | -65.1
CN(Cc1cn[nH]c1-c1ccc2c(c1)OCO2)C1CCOCC1 | 12.7
COc1ccc(S(=O)(=O)N2CCC3(CC2)OCCN3S(=O)(=O)c2ccc(OC)cc2)cc1 | -24.1
Cc1cc(=O)oc2cc(OCC(=O)NCCCn3ccnc3)ccc12 | 7.58
Cn1c(SCC(=O)Nc2ccc3nc(SCC(=O)NC4CC4)sc3c2)nnc1-c1ccccc1 | -5.5
O=C(NC1CCCCC1)NC1C2CC3CC(C2)CC1C3 (centres unmarked) | -6.14
COc1ccc(CN2C[C@H](Cc3ccccc3)[C@@H](CC(=O)Nc3ccccc3)C2=O)cc1 | -10.5
CCOC(=O)c1ccc(NC(=O)c2ccc(C)c(S(=O)(=O)N3CCOCC3)c2)cc1 | -33.4
O=C(CC1N=C2c3ccccc3N=C(SCc3ccc(F)cc3)N2C1=O)NCc1ccco1 (centres unmarked) | -73.9

Compound | hERG current change (%, negative = inhibition) at 10uM [%]
O=C(Cn1ncc2c3ccccc3n(Cc3ccccc3F)c2c1=O)N1CCC2(CC1)OCCO2 | -72.8
Cc1ccc(-c2csc(N3CCN(CCCn4c(C(F)(F)F)nc5ccccc54)CC3)n2)cc1 | -4.95
COc1cc(CN2CCCC(C(=O)N3CCc4ccccc4C3)C2)cc(OC)c1OC (centres unmarked) | -62
O=C(CSc1nc(O)cc(=O)[nH]1)N1c2ccccc2Sc2ccccc21 | 8.9
COc1ccc(Br)c(-c2nnc(CS(=O)(=O)c3ccccc3)o2)c1 | -29.3
CN(CCc1ccccn1)C(=O)CCC1CCCN(C(=O)c2ccccn2)C1 (centres unmarked) | 21.8
O=C(Nc1ccnn1C1CCN(C/C=C/c2ccccc2)CC1)C1CCCC1 | -73
Cc1cccc(N2C(=O)CC(N3CCN(Cc4ccc5c(c4)OCO5)CC3)C2=O)c1 (centres unmarked) | -19.1
COc1ccc(-c2nn(C)c3sc(C(=O)NCCN(C)C)cc23)cc1OC | 15.4
CCN(CC)CCN(C(=O)CCOc1ccccc1)c1nc2ccc(F)cc2s1.Cl | -8.61
O=C(Nc1ccccc1C(F)(F)F)N1CCN(c2ccc3nncn3n2)CC1 | -1.32
COCCn1c(C)cc(C(=O)COC(=O)c2cncc(Br)c2)c1C | -31.3
N#Cc1ccc(NC(=O)c2cc(S(=O)(=O)N3CCOCC3)ccc2N2CCCC2)cc1 | -80.4
CCCCN(C)CCNC(=S)Nc1ccc2nc(N3CCN(CC)CC3)cc(C)c2c1 | 2.83
Cc1ccc(CCC(=O)Nc2ccc(Cl)cc2)o1 | 12.8
O=C(NC1CCCC1)C(c1cccnc1)N(C(=O)c1csnn1)C1CC1 (centres unmarked) | 4.97
Cc1c(OCC(=O)NCC(O)c2ccccc2)ccc2c3c(c(=O)oc12)CCC3 (centres unmarked) | -8.23
COc1ccc(-c2cc(C(F)(F)F)nc(N3CCCCCC3)n2)cc1 | 2.13
CCN(CC)C(=O)C(=O)N/N=C/c1cccc(Br)c1 | -8.07
